PubChem BioAssay (Tox21)
Records with an inconclusive call do not appear. Activity calls are given as the source filed them. The call rests on the fitted dose curve; in most records, active means well fitted inhibition curve with a large enough effect in the repeat runs; inconclusive means weak or mixed curves; inactive means no such curve, though single readings can be large or run the other way.

molecular target: Cytochrome P450 2C19 (Homo sapiens) (UniProt P33261); test: Cytochrome P450 Family 2 Subfamily C Member 19 (CYP2C19) small molecule antagonists: luciferase reporter qHTS assay (AID 1671197); conditions: P450-Glo CYP2C19 enzyme, luciferin luminescence, 1 h; series mostly up to 52.9 µM; activity change, negative = inhibition: at the top concentration; further: nearly all actives have a fitted effect of over 65% in size
Sequence (P33261 whole entry, looked up): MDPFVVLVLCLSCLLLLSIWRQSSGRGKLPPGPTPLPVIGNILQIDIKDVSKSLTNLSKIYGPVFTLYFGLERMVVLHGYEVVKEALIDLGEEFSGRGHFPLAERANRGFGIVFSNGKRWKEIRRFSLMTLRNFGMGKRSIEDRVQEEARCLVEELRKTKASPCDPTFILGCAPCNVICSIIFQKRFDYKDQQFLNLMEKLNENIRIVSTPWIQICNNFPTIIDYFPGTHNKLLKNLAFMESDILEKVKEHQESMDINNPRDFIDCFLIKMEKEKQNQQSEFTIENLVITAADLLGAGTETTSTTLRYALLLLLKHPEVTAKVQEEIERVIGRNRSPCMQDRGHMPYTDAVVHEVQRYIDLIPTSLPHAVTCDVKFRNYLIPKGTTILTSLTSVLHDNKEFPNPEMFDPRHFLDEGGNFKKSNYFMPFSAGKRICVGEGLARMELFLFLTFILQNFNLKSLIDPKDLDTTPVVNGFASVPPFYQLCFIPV
Procedure, shortened: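 CYP2C19 P450-Glo, 1536-well qHTS. Cpd + enzyme/proluciferin substrate 10 min RT; + NADPH regen, 37C 1 h; stop with luciferin detection reagent, 20 min RT, luminescence (RLU). Pos ctrl ketoconazole.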
On the % scale 0 is the no-effect control and ±100 the full control effect; potency means the concentration at half of the fitted maximal effect.

SMILES	activity change, negative = inhibition	Potency
CC(C)(CCC(=O)O)C(=O)O	-17% [at 115 µM] (inactive)	
C=CC(=O)OCCCl		81.5 µM (active)
CC(=O)Oc1cccc(C)c1	-5.94% (inactive)	
C1CCC2(CCCCO2)OC1	15.8% [at 115 µM] (inactive)	
C=CCCC(=O)O	2.05% [at 115 µM] (inactive)	
CCOc1c(N2CCOCC2)cnn(C)c1=O	11.7% (inactive)	
COc1cc(C(=O)OC(COCCC(C)C)CN2CCOCC2)cc(OC)c1OC (centres undefined)		3.47 µM (active)
CO[C@@]1(NC(=O)C(C(=O)O)c2ccc(O)cc2)C(=O)N2C(C(=O)O)=C(CSc3nnnn3C)CO[C@@H]21 (some centres undefined)	4.29% (inactive)	
CN(C)C(=O)Oc1cccc([N+](C)(C)C)c1	-3.17% (inactive)	
O=[N+]([O-])c1cncn1CCN1CCOCC1	0.681% (inactive)	
Cc1ccnc(NS(=O)(=O)c2ccc(N)cc2)n1	29.3% (inactive)	
[Ca+2]	1.9% [at 115 µM] (inactive)	
CCCC(C)C(=O)OCC (centres undefined)	-2.15% [at 115 µM] (inactive)	
CC(C)C1CCC(O)CC1 (centres undefined)	-8.23% [at 115 µM] (inactive)	
NC(=O)NC1N=C([O][Al])NC1=O (centres undefined)	-22.5% (inactive)	
CC1=NN(c2cccc(S(=O)(=O)O)c2)C(=O)C1	-14.5% [at 115 µM] (inactive)	
CCNS(=O)(=O)c1ccc(C)cc1		20.6 µM (active)
C=CCOCC(O)CO (centres undefined)	28.2% [at 115 µM] (inactive)	
CCCc1ncc(C[n+]2ccccc2C)c(N)n1	-7.37% (inactive)	

SMILES	activity change, negative = inhibition	Potency
CC1(C)[C@@H]2CC[C@@]1(C)[C@H](O)C2	-20.4% [at 115 µM] (inactive)	
c1ccc2sc(SN3CCOCC3)nc2c1		17.4 µM (active)
OCCCCCO	-19.8% [at 115 µM] (inactive)	
Cc1ccccc1N=C(N)N=C(N)N	7.61% [at 115 µM] (inactive)	
O=C(O)CCCC[P+](c1ccccc1)(c1ccccc1)c1ccccc1	18% (inactive)	
COc1ccc2cc1Oc1cc3c(cc1OC)CC[N+](C)(C)[C@H]3Cc1ccc(cc1)Oc1c(OC)c(OC)cc3c1[C@@H](C2)[N+](C)(C)CC3	2.86% (inactive)	
CN1[C@@H]2CC[C@H]1CC(OC(=O)C(O)c1ccccc1)C2 (some centres undefined)	3.27% (inactive)	
O=C1c2ccccc2C(=O)c2cc(O)ccc21		22.5 µM (active)
CCCCCCCCCCCCCCCCCCO	22.1% (inactive)	
C=CCCCCCCCCC(=O)OCC	-17.7% [at 115 µM] (inactive)	
O=C(O)Cc1csc(-c2ccc(Cl)cc2)n1	13% (inactive)	
Nc1ccn([C@@H]2O[C@H](CO)[C@@H](O)C2(F)F)c(=O)n1	18.4% (inactive)	
CC(C)CC(C)(N)C#N (centres undefined)	-25.1% [at 115 µM] (inactive)	
Nc1ccncc1N	-11.9% (inactive)	
C[N+](C)(CCOc1ccccc1)Cc1cccs1	4.99% (inactive)	
Cc1ccc(-c2ncc(Cl)cc2-c2ccc(S(C)(=O)=O)cc2)cn1	-19.1% (inactive)	
CN1CCN(c2cc3c(nn2)Oc2ccccc2N3C)CC1	18.9% [at 23.6 µM] (inactive)	
COc1ccccc1OCC1CNC(=O)O1 (centres undefined)	7.49% (inactive)	

molecular target: Cytochrome P450 2C9 (Homo sapiens) (UniProt P11712); test: Cytochrome P450 Family 2 Subfamily C Member 9 (CYP2C9) small molecule antagonists: luciferase reporter qHTS assay (AID 1671198); conditions: P450-Glo CYP2C9 enzyme assay, luciferin luminescence; series mostly up to 115 µM; activity change, negative = inhibition: at the top concentration; further: nearly all actives have a fitted effect of over 50% in size
Sequence (P11712 whole entry, looked up): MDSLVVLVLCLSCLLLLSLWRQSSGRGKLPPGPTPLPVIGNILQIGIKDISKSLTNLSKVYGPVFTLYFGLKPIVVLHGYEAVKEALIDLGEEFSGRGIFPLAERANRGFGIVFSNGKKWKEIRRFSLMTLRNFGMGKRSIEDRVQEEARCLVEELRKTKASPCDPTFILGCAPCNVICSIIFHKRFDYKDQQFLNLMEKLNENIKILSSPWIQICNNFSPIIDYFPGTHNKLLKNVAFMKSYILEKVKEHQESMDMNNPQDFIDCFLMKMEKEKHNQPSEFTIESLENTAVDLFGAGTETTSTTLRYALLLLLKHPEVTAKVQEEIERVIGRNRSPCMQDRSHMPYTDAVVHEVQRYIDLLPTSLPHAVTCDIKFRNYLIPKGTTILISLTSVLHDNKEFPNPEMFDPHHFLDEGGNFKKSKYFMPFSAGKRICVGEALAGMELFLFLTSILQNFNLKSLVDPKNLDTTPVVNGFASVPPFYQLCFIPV
Procedure, shortened: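 CYP2C9 activity was measured with a P450-Glo proluciferin substrate. Enzyme–substrate mix was held with compound for 10 min at room temperature, then NADPH regeneration solution was added for 1 h at 37C. Luciferin product was read as luminescence.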

SMILES	activity change, negative = inhibition	Potency
CC(C)(CCC(=O)O)C(=O)O	3.36% (inactive)	
C=CC(=O)OCCCl	-18.8% (inactive)	
CC(=O)Oc1cccc(C)c1	-1.56% [at 53 µM] (inactive)	
C1CCC2(CCCCO2)OC1	-5.55% (inactive)	
C=CCCC(=O)O	-4.4% (inactive)	
CCOc1c(N2CCOCC2)cnn(C)c1=O	1.82% [at 53 µM] (inactive)	
COc1cc(C(=O)OC(COCCC(C)C)CN2CCOCC2)cc(OC)c1OC (centres undefined)		3.09 µM (active)
CO[C@@]1(NC(=O)C(C(=O)O)c2ccc(O)cc2)C(=O)N2C(C(=O)O)=C(CSc3nnnn3C)CO[C@@H]21 (some centres undefined)	-18.7% [at 53 µM] (inactive)	
CN(C)C(=O)Oc1cccc([N+](C)(C)C)c1	-0.607% [at 53 µM] (inactive)	
O=[N+]([O-])c1cncn1CCN1CCOCC1	7.74% [at 53 µM] (inactive)	
Cc1ccnc(NS(=O)(=O)c2ccc(N)cc2)n1	15.1% [at 53 µM] (inactive)	
[Ca+2]	-5.12% (inactive)	
CCCC(C)C(=O)OCC (centres undefined)	-2.39% (inactive)	
CC(C)C1CCC(O)CC1 (centres undefined)	-7.39% (inactive)	
NC(=O)NC1N=C([O][Al])NC1=O (centres undefined)	-15.2% [at 53 µM] (inactive)	
CC1=NN(c2cccc(S(=O)(=O)O)c2)C(=O)C1	-14.8% (inactive)	
CCNS(=O)(=O)c1ccc(C)cc1	28.9% (inactive)	
C=CCOCC(O)CO (centres undefined)	-3.09% (inactive)	
CCCc1ncc(C[n+]2ccccc2C)c(N)n1	-1.53% [at 53 µM] (inactive)	

SMILES	activity change, negative = inhibition	Potency
CC1(C)[C@@H]2CC[C@@]1(C)[C@H](O)C2	-8.79% (inactive)	
c1ccc2sc(SN3CCOCC3)nc2c1		17.4 µM (active)
OCCCCCO	-18.9% (inactive)	
Cc1ccccc1N=C(N)N=C(N)N	-17.1% (inactive)	
O=C(O)CCCC[P+](c1ccccc1)(c1ccccc1)c1ccccc1	0.314% [at 53 µM] (inactive)	
COc1ccc2cc1Oc1cc3c(cc1OC)CC[N+](C)(C)[C@H]3Cc1ccc(cc1)Oc1c(OC)c(OC)cc3c1[C@@H](C2)[N+](C)(C)CC3	-21.3% [at 53 µM] (inactive)	
CN1[C@@H]2CC[C@H]1CC(OC(=O)C(O)c1ccccc1)C2 (some centres undefined)	3.84% [at 53 µM] (inactive)	
O=C1c2ccccc2C(=O)c2cc(O)ccc21		25.2 µM (active)
CCCCCCCCCCCCCCCCCCO	13.9% [at 53 µM] (inactive)	
C=CCCCCCCCCC(=O)OCC	-12.6% (inactive)	
O=C(O)Cc1csc(-c2ccc(Cl)cc2)n1	-6.69% [at 53 µM] (inactive)	
Nc1ccn([C@@H]2O[C@H](CO)[C@@H](O)C2(F)F)c(=O)n1	6.86% [at 53 µM] (inactive)	
CC(C)CC(C)(N)C#N (centres undefined)	-4.77% (inactive)	
Nc1ccncc1N	10.9% [at 53 µM] (inactive)	
C[N+](C)(CCOc1ccccc1)Cc1cccs1	-6.19% [at 53 µM] (inactive)	
Cc1ccc(-c2ncc(Cl)cc2-c2ccc(S(C)(=O)=O)cc2)cn1		17.4 µM (active)
CN1CCN(c2cc3c(nn2)Oc2ccccc2N3C)CC1	2.38% [at 23.6 µM] (inactive)	
COc1ccccc1OCC1CNC(=O)O1 (centres undefined)	-0.288% [at 53 µM] (inactive)	
